Pf Dd2 inh = Plasmodium falciparum Dd2 growth inhibition | P. falciparum Dd2 growth, SYBR Green, 72 h | Potency, µM (highest dose often 28.9 µM), for inactives: top-dose activity, negative = inhibition, most hits filed as inhibitors | 120,000 compounds, 4.3% hits | AID 1347417; active means well fitted inhibition curve with a large enough effect;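 further: plate controls were DMSO vehicle for no effect and reference drug for full effect; nearly all actives have a fitted effect of over 65% in size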
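Infected erythrocytes (Dd2, 0.3% parasitemia, 2.5% hematocrit final) are added to compound in RPMI-1640/Albumax II medium, grown 72 h at 37C in low oxygen, then lysed with saponin/Triton-X containing SYBR Green and read by fluorescence.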
An asterisk follows results filed as active; i = inactive; [ ] = dose if it differs, or a comment. Shown is part of a subset that was picked to be rich in hits. Potency means the concentration at half of the fitted maximal effect.

SMILES	Pf Dd2 inh
O=C(CC1CCS(=O)(=O)C1)N1CCCC(c2ccccc2)(c2ccccc2)C1 (stereo not drawn)	-18%
O=C(Nc1ccc2c(c1)OCCO2)N1CCC(Cc2nc(-c3cccnc3)n[nH]2)C1 (stereo not drawn)	3.5µM*
Cc1ccc(C(C)C)c(OCC(=O)Nc2cccc(-c3nc4ncccc4o3)c2)c1	-14%
O=C(c1cc(F)ccc1F)N1CCC2(CC1)NC(=O)N(Cc1ccc(F)cc1)C2=O	-7%
CC1(Cc2ccc3c(c2)OCO3)CCC(=O)N(CCc2ccncc2)C1 (stereo not drawn)	-8%
COCc1noc([C@@H]2CN(C(=O)c3cccc(C)c3)C[C@H]2COC)n1	39%
Cc1ccc(-n2c(C3CCN(C(=O)Cc4cccc(F)c4)CC3)n[nH]c2=O)cc1	-3%
O=C(NCc1nc(-c2cccc(F)c2)c(-c2ccccn2)[nH]1)[C@@H]1C[C@@H](O)CN1	13%
COc1ccc(S(=O)(=O)N2CCC3(CC2)CC(N(C)Cc2ccccc2)CCO3)cc1 (stereo not drawn)	11µM*
CCCCS(=O)(=O)N[C@@H]1CN(Cc2ccncc2)C[C@H]1CN(C)C	11%
COc1ccc(N(Cc2cccs2)C(=O)c2ccco2)cc1	10µM*
COc1cccc(-c2cnc([C@@H]3COCCN3C3CCOCC3)[nH]2)c1	22%[44.1 µM]
O=C(c1ccccc1)N1CCc2nc(-c3ccc(Cl)cc3)nc(-c3ccccc3)c2C1	i
COc1ccc(NC(=O)N[C@H]2C[C@@H](C(=O)N[C@H](Cc3c[nH]c4ccccc34)C(N)=O)N(C(=O)C3CC3)C2)cc1	-14%
COc1cccc(C(=O)NC2CCN(c3cc(-c4ccc(F)cc4)[nH]n3)CC2)c1OC	i
Cc1ccc(CNC(=O)N2C[C@@H](Oc3cccnc3)C[C@H]2C(=O)N2CCOCC2)cc1	44%
O=C(NC1CCCC1)c1ccc2c(c1)N(Cc1ccccc1)C(=O)c1ccccc1S2	-24%
C#CCN(C)C(=O)C[C@@H]1c2nc(NC(=O)CCCCC)sc2C[C@@H]2[C@](C)(CO)[C@H](O)CC[C@]21C	10µM*
O=C(c1ccc(Oc2ccccc2)cc1)N1CCNc2cnc(Nc3cccnc3)nc2C1	13µM*
CCCN(CCC)CC(O)Cn1cc(/C=C/C(=O)c2ccc(C)cc2)c2ccccc21 (stereo not drawn)	1.1µM*
O=C(NCc1ccccc1Cl)C1CCN(C(=O)c2ncn3c2COC(c2ccccc2)C3)CC1 (stereo not drawn)	-20%
CCOc1ccc(CNCc2c(C(=O)O)n(Cc3ccc(C)cc3)c3cc(C)ccc23)cc1	-2%
COc1cccc(-c2cccc(COc3cnc4c(ccn4CC(=O)O)c3)c2)c1F	i
O=C1[C@@H]2C[C@@H](O)CN2C2(CN(Cc3c[nH]c4ccccc34)C2)C(=O)N1Cc1ccccc1F	-6%
Cc1ccc(C)c(CN2CCC(CNC(=O)c3occc3C)C2)c1 (stereo not drawn)	-7%
SMILES	Pf Dd2 inh
CCN(CC)c1cc(CCC(=O)NCCc2ccccn2)ccn1	-13%
CN1CCC(OC2CCN(C(=O)c3ccc(Cl)s3)CC2)CC1	-24%
CCOc1ccccc1NC(=O)N1CCC(c2noc(COC)n2)C1 (stereo not drawn)	-7%
Cc1nn2c(c1-c1ccccc1OCc1ccccc1)N(C(=O)C1CCC1)CCC2	-8%[44.1 µM]
N#Cc1ccc(S(=O)(=O)N2C[C@@H](Oc3cccnc3)C[C@H]2C(N)=O)cc1	2%
COc1ccc(-c2ccc3c(c2)C(=O)N2CCN(C(=O)c4ccccc4)C[C@@H]2C(=O)N3)cc1	5µM*
Cc1ccc(C(=O)NCC(=O)N2CCN(c3ccccn3)CC2)cc1	i
CC(C)C[C@@H]1N[C@H](C(=O)NC2CCC2)Cc2cn(Cc3nccn3C)c3cccc1c23	10µM*
COc1ccc(CCNc2nc3c(c(=O)n(C)c(=O)n3C)n2Cc2ccccc2Cl)cc1OC	i
CC(C)(C)n1nnnc1C1CC2(CCOCC2)C(=O)N1Cc1ccco1 (stereo not drawn)	19%
CCOc1ccc(CNC(=O)Cn2nc(N3CCN(c4ccccc4)CC3)ccc2=O)cc1	-2%
CC(c1cccs1)N(C)Cc1ccc(C(F)(F)F)cc1 (stereo not drawn)	-10%[44.1 µM]
Cn1cccc1C(=O)N1CCC(N2C[C@H](O)C[C@H]2C(=O)NCc2cccnc2)CC1	10%
O=C(C1CCCN(c2nc3ncccc3o2)C1)N1CCN(c2ncccn2)CC1 (stereo not drawn)	i
CCCNC(=O)N1CCCN(Cc2ccc3c(c2)OCO3)c2ccccc21	i
Cc1noc(-c2cn(C3CCN(C(=O)c4cc(Cl)ccc4F)CC3)nn2)n1	i
CC(C)CN1CCN(C(=O)CCC2CCN(c3cc(NC4CC4)ncn3)CC2)CC1	-26%
COCCc1noc([C@@H]2CN(Cc3cccc(Cl)c3)C[C@H]2CO)n1	-12%
O=C(Nc1nc2n(n1)C(c1ccc(F)cc1)C=C(c1ccccc1)N2)c1ccco1 (stereo not drawn)	10µM*
COCCc1noc(C2Cc3ccccc3N2C(=O)Nc2cc(OC)cc(OC)c2)n1 (stereo not drawn)	i[5.79 µM]
Cc1nc(N2CCCC2)c2c(C(=O)N3CCN(c4cc(Cl)ccc4C)CC3)c(C)oc2n1	13µM*
CNc1nc(C(=O)N2CCC(c3nccn3Cc3ccncc3)CC2)cs1	1%
COc1ccc(S(=O)(=O)N2CC[C@H]3NC(=O)N(c4ccc(C(C)C)cc4)C(=O)[C@H]32)cc1	-27%[44.1 µM]
Cc1cc(N2CCN(Cc3nc(-c4cccc(Cl)c4)no3)CC2)cc(C)n1	10µM*
COC(=O)CNC(=O)N1CCCCC1c1nc(CCOc2ccc(F)cc2)no1 (stereo not drawn)	1%
SMILES	Pf Dd2 inh
COc1cccc(CNCC2(COc3ccccc3)C[C@@H](O)[C@@H](O)C2)c1 (stereo partly drawn)	4µM*
CC(=O)NCC(c1ccc2c(c1)OCO2)N1CCN(c2ccccc2)CC1 (stereo not drawn)	-2%
O=C(NCc1ccc2c(c1)OCO2)c1ccc2c(c1)N(Cc1ccc(F)cc1)C(=O)c1ccccc1S2=O (stereo not drawn)	i
CC(C)CCN1C(=O)CC[C@H]2CN(C(=O)Cc3c[nH]c(=O)[nH]c3=O)CC[C@H]21	8%
Oc1ccccc1CN(CCN1CCCCC1)CC1CCCN(C2CCCC2)C1 (stereo not drawn)	i
CC(=O)N1CCc2c(sc3c2c(=O)n(-c2cccc(Cl)c2C)c(=O)n3Cc2ccccc2C)C1	8.9µM*
COCC(=O)N1CCC(c2nn(-c3ccccc3)c(=O)[nH]2)CC1	-8%[44.1 µM]
COc1ccc(-c2noc(-c3cccn3CC(=O)Nc3ccc(C)c(C)c3)n2)cc1F	i
Cc1ccc(F)cc1CC(=O)N1C[C@@H](CN2CCOCC2)[C@@H](CO)C1	-4%
COC1C(=O)N(c2cccc(F)c2)C12CCN(C(=O)c1cccc(C#N)c1)CC2 (stereo not drawn)	-9%
O=C(O)CCCC(=O)N1Cc2ccccc2CC2(CCCCN2CC2CCCC2)C1 (stereo not drawn)	7%
COc1ccc(C)cc1NC(=O)CC1CCCN(c2cnn(CC3CC3)c(=O)c2)C1 (stereo not drawn)	i
O=c1c2c(CO)c(-c3ccc(F)cc3)nn2ccn1CCc1ccccc1	i
CC(=O)NCCC(=O)N1Cc2ccccc2CC2(CCN(CC3CCNC3)C2)C1 (stereo not drawn)	-12%
CCN1CCCC2(Cc3ccccc3CN(C(=O)c3ccccc3)C2)C1 (stereo not drawn)	10µM*
CCN1c2cc(C(=O)Nc3ccc(C)cc3C)ccc2C(=O)N2CCCCCC21 (stereo not drawn)	i
COc1cccc(NC(=O)Cn2c(=O)n(-c3ccc(Cl)cc3)c(=O)c3sc4ccccc4c32)c1	11µM*
Cc1nc2c(c(-c3ccc(Cl)cc3)n1)CN([S+](=O)([O-])c1ccsc1)CC2	i
Cc1ccccc1C(=O)N1C(C(=O)NC2CC2)COC12CCN(C(=O)c1cccc(Cl)c1)CC2 (stereo not drawn)	i

Screening data as filed in PubChem.
